ChEMBL document CHEMBL4513148, “CO-ADD screening of Stellenbosch University (South Africa) compounds”
Entries with a potency or affinity are not part of this list.

Tests used:
[1] = test system: Staphylococcus aureus; settings: Concentration 32 ug.mL-1; ASSAY_TEST Inhibition of Bacterial Growth; detection method Absorption (OD600); MEDIA CAMHB; plate type 384well; NBS; CORNING #3640; time 18 hr
[2] = test system: Escherichia coli; settings: Concentration 32 ug.mL-1; ASSAY_TEST Inhibition of Bacterial Growth; detection method Absorption (OD600); MEDIA CAMHB; plate type 384well; NBS; CORNING #3640; time 18 hr

| Structure (SMILES) | Inhibition [1] [%] | Inhibition [2] [%] |
| --- | --- | --- |
| CC(C)(C)C(O)C(=O)NCCC(=O)NCCc1ccccc1 (centres undefined) | 10.92 | -6.19 |
| CC(C)(CO)[C@@H](O)C(=O)NCCC(=S)NCCc1ccccc1 | 10.96 | -8.24 |
| CC(C)(CN)C(O)C(=O)NCCC(=O)NCCc1ccccc1 (centres undefined) | 10.68 | -6.66 |
| CC(C)(COP(=O)(O)O)[C@@H](O)C(=O)NCCC(=O)NCCc1ccccc1 | 15.25 | -8.26 |
| CCCCCCCNS(=O)(=O)CCNC(=O)[C@H](O)C(C)(C)CO | 15.67 | -4.61 |
| CCCCCCNNC(=O)CCNC(=O)[C@H](O)C(C)(C)CO | 13.79 | -4.33 |
| CC(C)(CO)[C@@H](O)C(=O)N/C=C/C(=O)NCCc1ccccc1 | 31.24 | -5.06 |
| CCCCCCCNC(=S)CCNC(=O)[C@H](O)C(C)(C)CO | 14.7 | -4.19 |
| CC(C)(CO)[C@H](O)C(=O)NCc1cn(C[C@H]2O[C@@H](n3ccc(N)nc3=O)[C@H](O)[C@@H]2O)nn1 | 13.05 | -11.94 |
| CC(C)(CO)[C@H](O)C(=O)NCCc1cn(C[C@H]2O[C@@H](n3ccc(N)nc3=O)[C@H](O)[C@@H]2O)nn1 | -0.66 | -7.3 |
| CC(CC(=O)NCCc1ccccc1)NC(=O)[C@H](O)C(C)(C)CO (some centres undefined) | 13.65 | -6.39 |
| CC(C)(CO)C(O)C(=O)NCCCOP(=O)(O)OCC1OC(n2ccc(N)nc2=O)C(O)C1O (centres undefined) | -4.3 | -11.28 |
